{"source": "PubChem BioAssay (EPA / NIEHS)", "note": "Values joined by “and” are separate entries in the source; they are usually repeats but may differ in a detail not shown here. Identical values can stand only once. Records with an inconclusive call do not appear. The source holds several records for some structures; these can differ, active in one and inactive in another. Active and inactive are the calls of the source. How the source made its calls: active means hit-call score of the fitted dose curve at least 0.9, where 1 is the maximum; inconclusive means response in the unintended direction; inactive means score below 0.9."}
{"biological_target": "human Thromboxane A2 Receptor (TXA2), TBXA2R (gene 6915) (UniProt P21731)", "sequence (P21731 whole entry, looked up)": "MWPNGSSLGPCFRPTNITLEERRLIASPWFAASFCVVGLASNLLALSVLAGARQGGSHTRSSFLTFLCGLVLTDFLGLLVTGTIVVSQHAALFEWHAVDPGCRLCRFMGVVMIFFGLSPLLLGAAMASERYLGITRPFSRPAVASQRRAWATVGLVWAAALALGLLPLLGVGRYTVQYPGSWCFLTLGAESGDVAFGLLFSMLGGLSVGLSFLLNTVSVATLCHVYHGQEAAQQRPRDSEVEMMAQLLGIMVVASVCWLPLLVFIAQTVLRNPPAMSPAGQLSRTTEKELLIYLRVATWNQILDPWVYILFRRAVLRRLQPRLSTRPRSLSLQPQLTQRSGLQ", "test": "NVS_GPCR_hTXA2: NovaScreen (NVS) G Protein-Coupled Receptor Assay for human Thromboxane A2 Receptor (TXA2) (AID 2283282);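 further: actives reduce bound radioligand signal relative to DMSO baseline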", "outline": "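Filter scintillation counting of bound radioligand, human platelet protein, 1 h exposure. Single-concentration duplicates (25 uM) first, concentration-response follow-up for actives. Binding loss scored against DMSO baseline.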"}
{"smiles": "CC(C)(C)c1cc(CCC(=O)OCCSCCOC(=O)CCc2cc(C(C)(C)C)c(O)c(C(C)(C)C)c2)cc(C(C)(C)C)c1O", "outcome": "inactive"}
{"smiles": "Cc1cc(O)c(C)c(C)c1O", "outcome": "inactive"}
{"smiles": "Cc1cccc(O)c1", "outcome": "inactive"}
{"smiles": "CC/C=C\\C#N", "outcome": "inactive"}
{"smiles": "O=S1(=O)CC(Cl)(Cl)C(Cl)(Cl)C1", "outcome": "inactive"}
{"smiles": "COc1ccccc1NC(=O)CC(C)=O", "outcome": "inactive"}
{"biological_target": "human Opioid Receptor Mu (Opiate Mu), OPRM1 (gene 4988) (UniProt P35372)", "sequence (P35372 whole entry, looked up)": "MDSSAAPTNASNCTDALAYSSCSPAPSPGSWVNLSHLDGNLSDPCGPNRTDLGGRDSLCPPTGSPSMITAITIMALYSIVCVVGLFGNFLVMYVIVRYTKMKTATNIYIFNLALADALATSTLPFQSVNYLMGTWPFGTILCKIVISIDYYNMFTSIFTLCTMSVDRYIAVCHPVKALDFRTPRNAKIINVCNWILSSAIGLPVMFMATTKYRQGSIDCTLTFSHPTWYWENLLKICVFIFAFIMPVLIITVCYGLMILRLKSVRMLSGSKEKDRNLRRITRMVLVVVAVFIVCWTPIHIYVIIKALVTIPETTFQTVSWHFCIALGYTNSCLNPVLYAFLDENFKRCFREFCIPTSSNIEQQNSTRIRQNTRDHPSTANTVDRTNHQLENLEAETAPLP", "test": "NVS_GPCR_hOpiate_mu: NovaScreen (NVS) G Protein-Coupled Receptor Assay for human Opioid Receptor Mu (Opiate Mu) (AID 2283290);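 further: hits lower bound tracer signal versus DMSO meaning displacement of the ligand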", "outline": "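Radioligand displacement binding on membranes from CHO cells expressing the receptor, 2.5 h after dosing, filter-based scintillation counting; loss of signal vs DMSO baseline. Screened in duplicate at 25 uM, actives then run in concentration series.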"}
{"smiles": "C#C[C@]1(O)CC[C@H]2[C@@H]3CCc4cc(O)ccc4[C@H]3CC[C@@]21C", "AC50": "25 µM (active) and 6.05 µM (active)", "outcome": "inactive"}
{"smiles": "O=C(c1ccc(OCCN2CCCCC2)cc1)c1c(-c2ccc(O)cc2)sc2cc(O)ccc12", "AC50": "711 nM (active)"}
{"smiles": "CC/C(=C(\\c1ccccc1)c1ccc(OCCN(C)C)cc1)c1ccccc1", "outcome": "inactive"}
{"smiles": "c1ccc2c(c1)-c1ccc3ccc4cccc5cc-2c1c3c45", "AC50": "3450 nM (active)"}
